Experimental data: PubChem BioAssay (Tox21)
Results filed as inconclusive are left out. Activity calls are given as the source filed them. Unless noted, the call rests on the fitted dose curve; in most records, active means well fitted curve in the direction sought with a large enough effect in the repeat runs; inconclusive means weak or mixed curves; inactive means no such curve, though single readings can be large; an effect the other way counts as inactive or inconclusive.

Assays:
[1] = qHTS RealTime-Glo MT Cell Viability Assay in HEK293 cells - 24 hour (AID 1224886); further: top concentration of the series differs between compounds; nearly all actives have a fitted effect of over 50% in size
Summary of the method: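 Quantitative high-throughput screen of the Tox21 10K library in HEK293: cells and RealTime-Glo reagents plated together, compound added at 5 h, luminescence monitored through 40 h at 37 C.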

[2] = qHTS RealTime-Glo MT Cell Viability Assay in HEK293 cells - 8 hour (AID 1224887); further: top concentration of the series differs between compounds; nearly all actives have a fitted effect of over 50% in size
Summary of the method: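 Real-time viability in HEK293: signal arises when living cells convert a prosubstrate for NanoLuc in the medium, so luminescence tracks viable cell number. Compound (23 nL, DMSO) added 5 h post-seeding; kinetic reads at 0–40 h, 37 C.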

[3] = A CellTox Green Cytotoxicity Assay to monitor cytotoxicity in HEK293 cells - 16 hour (AID 1224888); further: nearly all actives have a fitted effect of over 35% in size
Summary of the method: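 Cells (HEK293, 600/well) and dye reagent are dispensed together. After 5 h at 37 C, 23 nL compound is pinned in. Plates stay at 37 C for 40 h with fluorescence read at 0h, 8h, 16h, 24h, 32h and 40h.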

[4] = A CellTox Green Cytotoxicity Assay to monitor cytotoxicity in HepG2 cells - 8 hour (AID 1224890); further: nearly all actives have a fitted effect of over 45% in size
Summary of the method: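 Cells and non-lytic dye reagent are dispensed together (600 HepG2 cells/well) and incubated 5 h before DMSO compound transfer. Kinetic fluorescence is then recorded in the same wells during 40 h at 37 C.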

[5] = qHTS assay to identify small molecule antagonists of the estrogen receptor alpha (ER-alpha) signaling pathway using the BG1 cell line in the presence of 0.1 nM 17-beta-estradiol - cell viability counter screen (AID 1259241); further: nearly all actives have a fitted effect of over 40% in size; further: potency means the concentration at half of the fitted maximal effect
Summary of the method: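 Viability in VM7Luc4E2 cells after 22 hr compound exposure under 0.1 nM 17beta-estradiol stimulation, by CellTiter-Fluor.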

[6] = biological target: Estrogen receptor (Homo sapiens) (UniProt P03372); test: qHTS assay to identify small molecule antagonists of the estrogen receptor alpha (ER-alpha) signaling pathway using the BG1 cell line in the presence of 0.1 nM 17-beta-estradiol (AID 1259244); further: nearly all actives have a fitted effect of over 50% in size
Estrogen receptor (Homo sapiens), sequence (P03372 whole entry, looked up): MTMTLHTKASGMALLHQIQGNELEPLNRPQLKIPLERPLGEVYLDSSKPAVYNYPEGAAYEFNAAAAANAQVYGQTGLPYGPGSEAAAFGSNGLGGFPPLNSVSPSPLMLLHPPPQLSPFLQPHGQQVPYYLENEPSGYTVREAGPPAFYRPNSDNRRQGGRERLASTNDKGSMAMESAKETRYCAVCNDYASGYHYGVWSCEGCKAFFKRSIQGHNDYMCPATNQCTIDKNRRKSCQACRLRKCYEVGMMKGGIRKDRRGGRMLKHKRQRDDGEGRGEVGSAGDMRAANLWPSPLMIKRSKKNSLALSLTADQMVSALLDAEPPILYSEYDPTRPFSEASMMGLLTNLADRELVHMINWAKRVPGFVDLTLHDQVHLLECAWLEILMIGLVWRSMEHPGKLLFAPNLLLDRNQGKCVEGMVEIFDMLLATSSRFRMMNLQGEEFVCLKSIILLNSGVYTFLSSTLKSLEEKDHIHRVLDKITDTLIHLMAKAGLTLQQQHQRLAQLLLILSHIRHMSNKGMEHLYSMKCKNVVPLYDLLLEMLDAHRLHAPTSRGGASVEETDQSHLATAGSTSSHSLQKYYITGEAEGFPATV
Summary of the method: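 Antagonist mode: compounds in DMSO are pinned onto VM7Luc4E2 reporter cells, 0.1 nM final 17beta-estradiol is added, and after 22 h at 37C luciferase luminescence is measured with ONE-Glo.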

[7] = qHTS assay to identify small molecule HDAC inhibitors (AID 1259364); further: potency means the concentration at half of the fitted maximal effect;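 further: wild-type HCT-116 cells with endogenous class I/II HDAC activity; nearly all actives have a fitted effect of over 45% in size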; on activity change, negative = inhibition: top concentration of the series differs between compounds
Summary of the method: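 Cells (HCT-116, wild type) are seeded at 1,500 per well, incubated overnight, treated with compound in DMSO for 2 hr, then developed with HDAC-Glo I/II reagent for 30 min at room temperature.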

[8] = qHTS assay to identify small molecule HDAC inhibitors - cell viability counter screen (AID 1259365); further: series mostly up to about 92 µM; nearly all actives have a fitted effect of over 50% in size
Summary of the method: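 Cytotoxicity was gauged in wild-type HCT-116 cells after a brief 2hr treatment with DMSO-dissolved compounds at 37C and 5% CO2, using CellTiter-Glo luminescence developed for 30min at room temperature.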

[9] = qHTS assay to identify small molecule antagonists of the sonic hedgehog signaling (Shh) pathway - cell viability counter screen (AID 1259367); further: nearly all actives have a fitted effect of over 55% in size
Summary of the method: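 Cytotoxicity was assessed in parallel with Shh reporter activity by measuring live-cell protease fluorescence (CellTiter-Fluor) in NIH/3T3 cells stably carrying Gli1-Luc, treated with compound under conditioned medium stimulation for 23 hr plus 1 hr reagent incubation.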

[10] = qHTS assay to identify small molecule antagonists of the sonic hedgehog signaling (Shh) pathway (AID 1259369; calls by dose curve; further: nearly all actives have a fitted effect of over 45% in size)
Summary of the method: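 Cells are plated and held 4hr at 37 C, compounds (DMSO) are pinned in, conditioned medium is added to stimulate the pathway, and after 24hr luciferase reagent is added for 30min before luminescence is read.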

[11] = biological target: Estrogen receptor beta (Homo sapiens) (UniProt Q92731); test: qHTS assay to identify small molecule agonists of the estrogen receptor beta (ER-beta) signaling pathway (AID 1259377; active means well fitted activation curve with a large enough effect in the signal ratio in the repeat runs, not every such curve was filed as active; the % refers to the signal ratio)
Estrogen receptor beta (Homo sapiens), sequence (Q92731 whole entry, looked up): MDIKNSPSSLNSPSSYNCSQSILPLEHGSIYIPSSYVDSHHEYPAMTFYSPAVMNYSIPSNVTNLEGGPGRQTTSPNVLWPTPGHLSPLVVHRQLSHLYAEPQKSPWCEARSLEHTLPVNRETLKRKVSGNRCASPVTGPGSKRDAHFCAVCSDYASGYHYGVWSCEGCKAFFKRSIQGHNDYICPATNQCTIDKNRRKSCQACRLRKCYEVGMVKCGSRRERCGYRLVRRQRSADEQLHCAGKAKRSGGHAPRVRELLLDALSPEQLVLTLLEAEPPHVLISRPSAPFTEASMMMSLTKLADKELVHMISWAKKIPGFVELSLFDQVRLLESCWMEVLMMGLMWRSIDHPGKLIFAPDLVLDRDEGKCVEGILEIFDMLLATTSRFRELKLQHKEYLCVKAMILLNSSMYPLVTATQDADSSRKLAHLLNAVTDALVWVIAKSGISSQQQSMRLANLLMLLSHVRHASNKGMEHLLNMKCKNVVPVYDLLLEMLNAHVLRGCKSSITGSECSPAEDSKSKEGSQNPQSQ
Summary of the method: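 Measured by fluorescence intensity from a B/G FRET beta-lactamase substrate (2 h, room temperature) in ER-beta-UAS-bla HEK293T cells treated with DMSO-dissolved compounds for 16 hr at 37C and 5% CO2.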

[12] = biological target: Estrogen receptor beta (Homo sapiens) (UniProt Q92731); test: qHTS assay to identify small molecule antagonists of the estrogen receptor beta (ER-beta) signaling pathway (AID 1259378; active means well fitted inhibition curve with a large enough effect in the signal ratio in the repeat runs, not every such curve was filed as active; the % refers to the signal ratio)
Summary of the method: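 ER-beta-UAS-bla HEK293T (GripTite) cells in 2% charcoal-stripped FBS medium were preincubated 6 hr at 37C, dosed with compound, then stimulated with 1 nM E2 (final) for 16 hr; beta-lactamase reporter read by B/G FRET fluorescence after 2 hr substrate loading.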

[13] = qHTS assay to identify small molecule agonists of the estrogen receptor beta (ER-beta) signaling pathway - cell viability counter screen (AID 1259380); further: nearly all actives have a fitted effect of over 30% in size
Summary of the method: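 Cytotoxicity is measured in parallel with the reporter screen: after 16 hr compound exposure at 37C and a 2 hr LiveBLAzer step, CellTiter-Glo is added to the same ER-beta-UAS-bla HEK293T wells and luminescence read after 30 min.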

[14] = qHTS assay to identify small molecule antagonists of the androgen receptor (AR) signaling pathway using the MDA cell line in the presence of 0.5 nM R1881 - cell viability counter screen (AID 1259242); further: nearly all actives have a fitted effect of over 45% in size; further: potency means the concentration at half of the fitted maximal effect
Summary of the method: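 Steps: plate MDA-kb2 cells, rest 5 hr at 37C without CO2; pin in compounds in DMSO; add R1881 to 0.5 nM final; incubate 16 hr; add CellTiter-Fluor, 30 min; read fluorescence.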

[15] = qHTS assay to identify small molecule agonists of the sonic hedgehog signaling (Shh) pathway (AID 1259368; calls by dose curve;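 further: NIH/3T3-derived 3T3Gli1-Luc cells carrying a stable Gli1-driven firefly luciferase reporter; series mostly up to about 92 µM; nearly all actives have a fitted effect of over 15% in size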)
Summary of the method: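 Cells of a mouse NIH/3T3 clone stably expressing luciferase under the Gli1 transcriptional response element are exposed to test chemicals for 24 hr at 37 C. Pathway activation is detected as a rise in luminescence.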

[16] = qHTS assay to identify small molecule agonists of the androgen receptor (AR) signaling pathway in the presence of an antagonist - cell viability counter screen (AID 1259379); further: nearly all actives have a fitted effect of over 25% in size; further: potency means the concentration at half of the fitted maximal effect;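 on activity change, negative = cytotoxicity: MDA-kb2 human breast cancer cells carrying an MMTV luciferase reporter; series mostly up to about 92 µM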
Summary of the method: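 Cytotoxicity is assessed by CellTiter-Fluor in MDA-kb2 cells carrying an MMTV-driven luciferase reporter. Cells receive 3.0uM nilutamide plus compounds at 15 concentrations and incubate 16 hr at 37C without CO2 before fluorescence reading.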

[17] = qHTS assay to identify small molecule agonists of the sonic hedgehog signaling (Shh) pathway - cell viability counter screen (AID 1259366); further: nearly all actives have a fitted effect of over 50% in size; further: potency means the concentration at half of the fitted maximal effect
Summary of the method: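 Stable Gli1-Luc NIH/3T3 clone, 2,000 cells/well. Compound exposure 24hr at 37C. Read-out: CellTiter-Fluor fluorescence.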

[18] = qHTS RealTime-Glo MT Cell Viability Assay in HepG2 cells - 0 hour (AID 1224889); further: nearly all actives have a fitted effect of over 50% in size
Summary of the method: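 Compound treatment began 5 h after plating HepG2 cells (600/well) with NanoLuc luciferase and prosubstrate. Plates stayed at 37 C for 40 h; luminescence was captured at six time points, 0 h through 40 h.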

[19] = qHTS assay to identify small molecule phospholipidosis (PLD) inducers (AID 1259344; active means well fitted curve in the direction sought with a large enough effect; an effect the other way counts as inactive or inconclusive)
Summary of the method: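 Cells (HepG2, 900 per well) attach for 4 h, receive LipidTOX Red and compound together, incubate 24 h at 37 C, are fixed 30 min with paraformaldehyde/Hoechst, then imaged at one site per well.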

[20] = biological target: Androgen receptor (Homo sapiens) (UniProt P10275); test: qHTS assay to identify small molecule antagonists of the androgen receptor (AR) signaling pathway using the MDA cell line in the presence of 0.5 nM R1881 (AID 1259243); further: nearly all actives have a fitted effect of over 50% in size
Androgen receptor (Homo sapiens), sequence (P10275 whole entry, looked up): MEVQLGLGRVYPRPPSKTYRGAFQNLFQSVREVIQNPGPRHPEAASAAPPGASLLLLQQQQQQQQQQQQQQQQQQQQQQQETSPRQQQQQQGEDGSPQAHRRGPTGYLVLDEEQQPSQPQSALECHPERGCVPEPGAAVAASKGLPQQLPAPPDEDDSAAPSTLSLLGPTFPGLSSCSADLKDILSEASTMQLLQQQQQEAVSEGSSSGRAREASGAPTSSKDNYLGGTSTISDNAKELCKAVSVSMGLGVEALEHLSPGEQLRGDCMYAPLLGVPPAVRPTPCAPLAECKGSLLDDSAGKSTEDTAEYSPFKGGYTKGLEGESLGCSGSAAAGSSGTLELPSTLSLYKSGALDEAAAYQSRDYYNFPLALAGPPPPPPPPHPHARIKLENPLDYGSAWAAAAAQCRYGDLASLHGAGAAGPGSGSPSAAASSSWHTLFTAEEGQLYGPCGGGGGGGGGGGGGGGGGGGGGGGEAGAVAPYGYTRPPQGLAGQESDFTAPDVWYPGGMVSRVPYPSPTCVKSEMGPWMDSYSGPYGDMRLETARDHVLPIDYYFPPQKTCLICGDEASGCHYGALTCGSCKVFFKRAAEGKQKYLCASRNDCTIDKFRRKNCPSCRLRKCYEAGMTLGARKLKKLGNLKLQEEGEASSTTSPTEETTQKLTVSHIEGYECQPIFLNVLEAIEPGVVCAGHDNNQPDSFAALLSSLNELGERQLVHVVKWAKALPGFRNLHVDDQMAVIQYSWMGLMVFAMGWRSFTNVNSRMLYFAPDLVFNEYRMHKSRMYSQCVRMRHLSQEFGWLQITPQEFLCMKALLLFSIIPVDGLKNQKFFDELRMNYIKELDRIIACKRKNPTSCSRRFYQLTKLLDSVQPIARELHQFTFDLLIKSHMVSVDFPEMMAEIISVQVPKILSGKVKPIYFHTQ
Summary of the method: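 Stably transfected MDA-kb2 cells express luciferase from an MMTV promoter bearing both AR and GR response elements. Compounds plus 0.5 nM R1881 (final) were incubated 16 hr at 37C without CO2, then luminescence measured.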
On the % scale 0 is the no-effect control and ±100 the full control effect.

CC(C)CCO
inactive: Potency [1] | Potency [2] | Potency [3] | Potency [4] | Potency [5] | Potency [6] | Potency [7] | outcome [8] | Potency [9] | Potency [10] | Potency [11] | outcome [12] | outcome [13]

CCN(CCO)c1cccc(C)c1
inactive: Potency [1] | Potency [2] | Potency [3] | Potency [4] | Potency [5] | Potency [14] | Potency [7] | Potency [9] | outcome [15] | Potency [10] | Potency [16] | outcome [13]

CC(C)CCCCCCOC(=O)C1CCCCC1C(=O)OCCCCCCC(C)C (configuration not stated)
inactive: Potency [1] | Potency [2] | Potency [3] | Potency [5] | Potency [14] | Potency [7] | outcome [8] | Potency [17] | Potency [9] | outcome [15] | Potency [10] | Potency [11] | outcome [12] | Potency [16] | outcome [13]

BrC/C=C/CBr
inactive: activity change, negative = cytotoxicity [1] 0.605% [at 15.8 µM] | activity change, negative = cytotoxicity [2] -6.32% [at 15.8 µM] | activity change [3] 4.41% [at 15.8 µM, stronger effect = higher value] | activity change, negative = cytotoxicity [5] 5.53% [at 19 µM] | viability change, negative = cytotoxic [14] 0.0069% [at 19 µM] | activity change, negative = inhibition [7] -0.207% [at 19 µM] | activity change, negative = cytotoxicity [8] 2.41% [at 19 µM] | viability change, negative = cytotoxic [17] 0.645% [at 19 µM] | viability change, negative = cytotoxic [9] -1.72% [at 19 µM] | activity change [15] -1.5% [at 18.9 µM] | activity change, negative = inhibition [10] -14% [at 19 µM] | activation [11] 0.425% [at 19 µM] | activity, negative = inhibition [12] 8.47% [at 19 µM] | activity change, negative = cytotoxicity [16] 0.671% [at 19 µM] | activity change, negative = cytotoxicity [13] 4.89% [at 19 µM]

NS(=O)(=O)c1ccccc1OC(F)(F)F
inactive: Potency [1] | Potency [2] | Potency [3] | Potency [18] | Potency [5] | Potency [7] | outcome [8] | Potency [17] | outcome [15] | Potency [10] | Potency [11] | outcome [12] | Potency [16] | outcome [13]

F[Si-2](F)(F)(F)(F)F
inactive: Potency [1] | Potency [2] | Potency [3] | Potency [18] | Potency [5] | Potency [7] | outcome [8] | Potency [17] | Potency [9] | Potency [10] | Potency [11] | outcome [12] | Potency [16] | outcome [13]

NS(=O)(=O)c1ccc(Cl)c(S(N)(=O)=O)c1
inactive: Potency [1] | Potency [2] | Potency [3] | Potency [4] | Potency [5] | Potency [14] | Potency [6] | outcome [19] | Potency [7] | outcome [8] | Potency [17] | Potency [9] | outcome [15] | Potency [10] | Potency [11] | outcome [12]

CN[C@@H]1[C@@H](O)[C@@H](O[C@@H]2[C@H](O)[C@H](O[C@H]3OC(CN)=CC[C@H]3N)[C@@H](N)C[C@H]2N)OCC1(C)O (some centres not stated)
inactive: Potency [1] | Potency [2] | Potency [3] | Potency [4] | Potency [5] | Potency [14] | outcome [19] | Potency [7] | outcome [8] | Potency [17] | Potency [9] | outcome [15] | Potency [10] | Potency [16]

O=C(O)c1c(Cl)ccc(Cl)c1Cl
inactive: Potency [1] | Potency [2] | Potency [3] | Potency [4] | Potency [5] | Potency [14] | Potency [6] | Potency [7] | outcome [8] | Potency [17] | Potency [9] | Potency [10] | Potency [16] | outcome [13]

COc1ccc(N=Nc2cc(C)c(N=Nc3ccc(S(=O)(=O)O)cc3)cc2OC)cc1
inactive: Potency [1] | Potency [2] | Potency [3] | Potency [4] | outcome [8] | Potency [9] | outcome [15] | Potency [10] | Potency [11] | outcome [13]
active: Potency [5] 68.6 µM | Potency [14] 48.6 µM | Potency [17] 54.5 µM | Potency [16] 48.6 µM

Cc1cccc(NC(=S)N(C)C)c1
inactive: Potency [1] | Potency [2] | Potency [3] | Potency [4] | Potency [5] | Potency [14] | Potency [17] | Potency [9] | Potency [10] | Potency [11] | Potency [16] | outcome [13]

CCC(C)N (configuration not stated)
inactive: Potency [1] | Potency [2] | Potency [3] | Potency [5] | Potency [6] | Potency [7] | outcome [8] | Potency [17] | Potency [9] | outcome [15] | Potency [10] | Potency [11] | outcome [12] | Potency [16] | outcome [13]

O=C(O)c1ccccc1C(=O)OCc1ccccc1
inactive: Potency [1] | Potency [2] | Potency [3] | Potency [4] | Potency [5] | Potency [14] | outcome [20] | Potency [6] | Potency [7] | outcome [8] | Potency [17] | Potency [9] | outcome [15] | Potency [10] | outcome [13]

Cc1ccccc1OCC1CO1 (configuration not stated)
inactive: Potency [1] | Potency [2] | Potency [3] | Potency [5] | Potency [6] | Potency [7] | outcome [8] | Potency [17] | Potency [9] | outcome [15] | Potency [10] | Potency [11] | outcome [12] | Potency [16] | outcome [13]

Cc1cc(O)c2c(c1)C(=O)c1cccc(O)c1C2=O
inactive: Potency [1] | Potency [2] | Potency [3] | Potency [4] | Potency [5] | Potency [14] | outcome [8] | Potency [17] | outcome [15] | Potency [10] | Potency [11] | outcome [12] | outcome [13]
active: Potency [7] 13.4 µM

CCCCCCCCCCCCCCCCI
inactive: activity change, negative = cytotoxicity [2] -0.789% [at 15.8 µM] | activity change [3] -4.25% [at 15.8 µM, stronger effect = higher value] | activity change, negative = cytotoxicity [18] -19.8% [at 15.8 µM] | cytotoxicity increase [4] -10.7% [at 15.8 µM] | activity change, negative = cytotoxicity [5] 7.96% [at 19 µM] | viability change, negative = cytotoxic [14] 2.57% [at 19 µM] | outcome [20] | activity change, negative = cytotoxicity [8] -1.08% [at 19 µM] | viability change, negative = cytotoxic [17] 5% [at 19 µM] | viability change, negative = cytotoxic [9] -1.6% [at 19 µM] | activity change [15] -0.0263% [at 18.9 µM] | activation [11] 0.348% [at 19 µM] | activity, negative = inhibition [12] 2.97% [at 19 µM] | activity change, negative = cytotoxicity [16] -1.43% [at 19 µM] | activity change, negative = cytotoxicity [13] -6.04% [at 19 µM]
